Hits are enriched below; roughly 2.6% of the tested compounds scored in any of these assays.
LMP1 NFkB inh: Epstein-Barr LMP1 NF-kappaB reporter inhibition | inhibition, % at 12.5 µM | LMP1-induced NF-kappaB luciferase reporter cells, luminescence | AID 504558 | 0.69% of 350,000 active; in the data active = inhibition above about 41%;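 also: 0% = neutral control wells and 100% = reference inhibitor control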
HSP90 refold inh: blocks HSP90-mediated luciferase refolding in reticulocyte lysate | inhibition, % at 5.6 µM | AID 1789 | 0.91% of 290,000 active | Rabbit reticulocyte lysate, luciferase refolding luminescence, 3 h;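 active = inhibition above the screen-wide mean plus 3 SD, computed separately per campaign, cut at about 16% in these data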;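 also: 0% = DMSO wells and 100% = 60 µM geldanamycin wells; inhibitors lower the luminescence because luciferase stays unfolded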
TROY NFkB inh: inhibitors of TROY-dependent NF-kB signaling; AID 1347056; Q293 LMP1-TROYcd NF-kB luciferase reporter, 4 h; inhibition, % at 10 µM; 0.98% of 360,000 active;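 active = compounds whose plate-normalised and pattern-corrected inhibition of the luciferase reporter signal at the single screening dose is 50% or more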
TWEAK Fn14 block: inhibitors of TWEAK-Fn14 interaction signaling | TWEAK-stimulated Fn14 reporter cells, luciferase luminescence, 8 h | AID 1159606 | 2% of 360,000 active | inhibition, % at 10 µM; in the data active = inhibition above about 50%
LGR2 antag: blocks bursicon-induced cAMP signaling via Drosophila LGR2; inhibition, % at 9.99 µM; AID 720647; HEK293 LGR2, CRE-luciferase, bursicon-stimulated, 4 h; 0.35% of 380,000 active;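 active = drop in luminescence signal, shown as inhibition above about 50% in the replicate tests, limit read from the data, passing the limit was not always enough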;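 also: agonist challenge used bursicon conditioned medium at about half maximal strength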
aDG glyco up: alpha-DG glycosylation activation | Pro5-aDG cells, alpha-DG glycosylation AlphaScreen (IIH6); 0% Pro5, 100% B10-LARGE cell signal | AID 624168 | activation, % at 10 µM | 0.22% of 360,000 active;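 active = activation of at least 8% versus controls, or a plate z-score of at least 8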;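 also: Pro5 are CHO cells carrying HIG-tagged alpha-DG that lacks glycosylation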
* hit, by the source's call; . = no result shown.

SMILES | LMP1 NFkB inh | HSP90 refold inh | TROY NFkB inh | TWEAK Fn14 block | LGR2 antag | aDG glyco up
Cc1nn(Cc2ccccc2)c(Cl)c1/C=N/NC(=O)c1cccnc1 | 5 | -6 | -16 | -16 | -26 | 0
Cc1ccc(C2CC(C(F)(F)F)n3nc(C(=O)NCc4c(C)nn(C)c4C)c(Cl)c3N2)cc1 (configuration not stated) | 35 | 3 | 58* | 34 | . | 1
CC(C)NC(=O)CSc1ncccc1-c1nc2ccccc2[nH]1 | -11 | 0 | 4 | -4 | -2 | 0
COc1ccc(CCN(C)C(=O)CN2C(=O)c3ccccc3S2(=O)=O)cc1OC | -5 | 0 | -17 | 1 | . | 0
Nc1cc(=O)[nH]c(SCCSc2cc(Cl)ccc2Cl)n1 | 51* | -3 | -12 | -21 | 1 | 0
C/C(=N\NC(=S)NC1CCCCC1)c1ccc(O)cc1 | -23 | -1 | -4 | -3 | -34 | 1
O=C(c1cc(-c2ccc(Br)cc2)on1)N1CCCCCC1 | -50 | 6 | -27 | 24 | -98 | 0
COC(=O)c1c(C)oc2ccc(N(C(=O)c3ccncc3)S(=O)(=O)c3ccc(C)cc3C)cc12 | 28 | -4 | 66* | 80* | 15 | 5
CCc1ccc(-c2nc(CSCC(=O)N3CCN(c4ccccn4)CC3)c(C)o2)cc1 | 4 | 1 | 62* | 81* | . | 3
Clc1ccc(Cn2cc(/C=N/n3cnnc3)c3ccccc32)c(Cl)c1 | -2 | -1 | 46 | 54* | . | 3
CC(C)NC(=O)Nc1ccc2c(c1)CC(=O)N([C@H](C)CO)C[C@H](C)[C@@H](CN(C)Cc1ccc(Cl)c(Cl)c1)O2 | . | . | . | . | 16 | .
CC1(C)CC(=O)C2=C(C1)NC(Nc1nc3ccccc3o1)=NC21CCCCC1 | -6 | 0 | 3 | 6 | . | 0
Cc1ccn2cc(-c3cc4ccccc4oc3=O)nc2c1 | 25 | 6 | 0 | 66* | 46 | 0
Cc1ccc(C2C3=C(CC(C)(C)CC3=O)NC3=C2C(=O)CC(C)(C)C3)o1 | -6 | -3 | . | 84* | . | 0
COc1ccc2c3c(n(C)c2c1)[C@@H](CO)N(C(=O)c1cnccn1)CC31CCN(C)CC1 | . | . | . | . | 2 | .
CNC[C@H]1Oc2c(cccc2N(C)C)C(=O)N([C@H](C)CO)C[C@H]1C | . | . | . | . | 5 | .
CCN(CC)S(=O)(=O)c1ccc(N/N=C/c2cc(OC)c(OC)cc2OC)nc1 | -2 | -1 | -3 | -6 | -1 | 0
CCn1nc(C)cc1C(=O)NC1CCCc2c1cnn2-c1ccc(C)c(C)c1 (configuration not stated) | 18 | 8 | 56* | 35 | 1 | 1
CN(C)C(=O)c1cccc(-c2ccc([C@H]3[C@H](CO)N4CCCCN(CC5CCOCC5)C[C@@H]34)cc2)c1 | . | . | . | . | -12 | .
O=C(CSc1nc2c(cnn2-c2ccc(F)cc2)c(=O)[nH]1)N1N=C(c2cccs2)CC1c1ccc(F)cc1 (configuration not stated) | . | 4 | 50* | 57* | -1 | 0
O=C(N/N=C/c1ccc([N+](=O)[O-])o1)c1cc2ccccc2o1 | -22 | 5 | -5 | -13 | 5 | 3.6*
CCC(C)N1C(=O)CCC1C(=O)N1CCN(c2ccc(F)cc2)CC1 (configuration not stated) | 64* | 0 | -17 | -4 | -8 | 0
C[C@@H]1CN([C@H](C)CO)C(=O)c2cc(C#CC3CC3)cnc2O[C@@H]1CN(C)C(=O)Nc1ccc(F)cc1 | . | . | . | . | 7 | .
O=C(Nc1nccc(-c2cccs2)n1)c1ccccc1Cl | 4 | 1 | -31 | -12 | . | 0
C[C@@H]1CN([C@@H](C)CO)C(=O)c2cc(/C=C/c3ccccc3)cnc2O[C@@H]1CN(C)C(=O)c1cnccn1 | . | . | . | . | 12 | .
SMILES | LMP1 NFkB inh | HSP90 refold inh | TROY NFkB inh | TWEAK Fn14 block | LGR2 antag | aDG glyco up
COc1ccc(S(=O)(=O)N(C)CC(=O)Nc2ccccc2C(F)(F)F)cc1OC | -1 | -2 | . | 74* | . | 0
COc1ccc(C(=O)NCCSc2ccccc2)cc1 | -4 | 14 | 14 | 61* | 27 | 0
Cc1ccc(/C=C2\SC(=S)N(CCCC(=O)Nc3ccccc3C(=O)O)C2=O)cc1 | 13 | 15 | 83* | 84* | 16 | 0
Cc1c(C)c2cccnc2c2ncccc12 | 86* | . | 6 | -36 | . | 1
COc1cc(-c2cnc3c(NC=O)cc(-c4cccc(C(F)(F)F)c4)cn23)cc(OC)c1OC | . | . | 39 | 75* | 13 | 0
CS(=O)(=O)CCC(C(=O)Nc1ccc2c(c1)OCO2)N1Cc2ccccc2C1=O (configuration not stated) | 60* | 1 | -35 | -39 | 3 | 0
CSc1nnc(NC(=O)c2nc(S(=O)(=O)Cc3ccccc3)ncc2Cl)s1 | 8 | 5 | 26 | 98* | -16 | 0
CN1C(=O)N(C)c2ccc(Br)c3cccc1c23 | 1 | 6 | 65* | 18 | 6 | 0
